Data on 33 molecules can be found in PubChem BioAssay (NCI).

About 83,000 compounds went through this panel and 20% of them were active in at least one assay; those are over-represented in the sample as a whole.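 Compound tested at a single concentration for 48 hours in 96-well plates; a percent growth value below 10 was scored as active.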 A number with no mark means an inactive call. Calls of active or inactive are those of the source.

In this assay the test system is HL-60(TB) leukemia. Put plainly: NCI-60 one-dose screen, 48 h (100 = growth as untreated, 0 = no growth, -100 = all killed). The settings on record: 10 µM unless noted.
In the case of `COc1ccc2[nH]cc(-c3cc4nc(-c5cn(C)c6ncc(Br)cc56)cc(N)n4n3)c2c1`, the growth is -61.2% (active).

As to `CCNCCCn1c2c(c3cc(OC)c(OC)cc3c1=O)C(=O)c1cc3c(nc1-2)OCO3`, the growth is 55.1%.

In the case of `COC(=O)C(Cc1ccc(O)c(O)c1)NC(=O)C(CSC/C=C(\C)CCCC(C)CCCC(C)CCCC(C)C)NC(C)=O` (stereo not drawn), the growth was -22.9% (active).

In the case of `CN(C)c1nc(NCCNS(=O)(=O)c2ccc(C(=O)/C=C/c3ccc(C(F)(F)F)cc3)cc2)nc(N2CCOCC2)n1`, the growth was -25.1% (active).

On to `Cc1cc(C)nc(NS(=O)(=O)c2ccc(N/C(N)=N/c3nccc(-c4cccs4)n3)cc2)n1`, for which the growth was 1.77% (active).

For the molecule `Cc1ccc(C(=O)CSc2nc3ccc(C)cc3c(=O)n2-c2ccc(F)cc2)cc1`, the growth is 123%.

On to `Brc1ccc(/C=N/Nc2ncnc3sc4c(c23)CCN(Cc2ccccc2)C4)cc1`, for which the growth is 19.9%.

Turning to `CCN1C(=O)N(CC)C2NNC(Sc3c(C(=O)O)c4ccccc4n(C4CCCC4)c3=O)=NC21` (stereo not drawn), the growth was -9.96% (active).

As for `COc1cccc2nc(Nc3ccc(F)c(NC(=O)c4ccc(CN5CCN(C)CC5)c(C(F)(F)F)c4)c3)ccc12`, the growth was -73.1% (active).

As for `O=C(c1ccc(O)cc1)C1[C@H](c2ccccc2Br)[C@@H](c2ccccc2)NC12C(=O)Nc1ccccc12` (stereo partly drawn), the growth was 19.8%.

Turning to `COc1ccc(N=Nc2c(N)nn3c(N)c(C#N)c(-c4ccc(F)cc4)nc23)cc1`, the growth was 74%.

On to `COc1ccc(NC(=O)CSc2nnc(-c3ccc(-c4nc5ccc(Cl)cc5[nH]4)cc3)o2)cc1`, for which the growth was 61.5%.

Take `O=C(Cc1c(-c2ccccc2[N+](=O)[O-])n(-c2ncnc3c2c(-c2ccccc2)c(-c2ccccc2)n3Cc2ccccc2)[nH]c1=O)c1ccc(Cl)c(Cl)c1`: the growth was 1.19% (active).

For the molecule `OCCNc1oc(-c2ccccc2)nc1[P+](c1ccccc1)(c1ccccc1)c1ccccc1`, the growth was -29.6% (active).

`O=C(NO)c1ccc(-c2nc3ccc4[nH]ncc4c3c3c2CCCC3)cc1`: the growth is -18.7% (active).

For the molecule `N#Cc1c(-c2cccnc2)cc(-c2ccc3ccccc3c2)[nH]c1=O`, the growth is 72.6%.

As to `CCOC(=O)c1ccc(NC(=O)CSC(CC(=O)c2sc(Nc3ccccn3)nc2C)c2ccccc2F)cc1` (stereo not drawn), the growth is 2.8% (active).

As for `O=C(COc1ccc(NC(=O)Nc2ccccc2)cc1)N=Nc1c(O)[nH]c2ccc([N+](=O)[O-])cc12`, the growth is 23.4%.

Turning to `CC(C)CSc1nc(NCCc2c[nH]c3ccccc23)c(C#N)c(-c2ccc(Cl)cc2)n1`, the growth was 47.5%.

With `C#C[C@]1(O)CC[C@H]2[C@@H]3CC=C4c5sc(Nc6ccc(C(F)(F)F)cn6)nc5CC[C@]4(C)[C@H]3CC[C@@]21C`, the growth was 1.27% (active).

For `COc1ccc(C2N(c3ccc(Br)cc3)N=C(C(C)=O)N2[C@H]2[C@H](OC(C)=O)O[C@H](COC(C)=O)[C@@H](OC(C)=O)[C@@H]2OC(C)=O)cc1` (stereo partly drawn), the growth was 23.7%.

With `COc1ccc(NC(=O)Nc2ccc(OCC(=O)N=Nc3c(O)[nH]c4ccc([N+](=O)[O-])cc34)cc2)cc1`, the growth is 99%.

With `O=C(CNc1nc(-c2ccccc2)cs1)Nc1ccc(Cl)cc1`, the growth was -46.7% (active).

Consider `COc1ccc(/C=C/c2nc3ccccc3c(=O)n2CC(=O)Nc2ccc(OC)cc2)cc1`, for which the growth is 82%.

Take `COc1c(B(O)O)cccc1-c1nc2ccc3cn[nH]c3c2c2c1CCCC2`: the growth is 47.6%.

In the case of `O=C(N/N=C/c1ccc(-c2cccc([N+](=O)[O-])c2)o1)c1[nH]c2ccc(Br)cc2c1-c1ccccc1`, the growth is -36.5% (active).

Consider `O=C(Nc1ccc(I)cc1)Nc1nc2ccc([N+](=O)[O-])cc2s1`, for which the growth is -37.3% (active).

Consider `COc1cc(-c2ccc(/C=N/NC(=O)c3[nH]c4ccc(Br)cc4c3-c3ccccc3)s2)cc(OC)c1OC`, for which the growth was 99%.

Take `Cc1cc(N=C2NC(=O)/C(=C/c3cc(C(C)(C)C)c(O)c(C(C)(C)C)c3)S2)n[nH]1`: the growth is 5.2% (active).

In the case of `COc1ccc2[nH]c(=O)c(CSc3ccccc3Nc3nccc(-c4ccc(Cl)cc4)n3)cc2c1`, the growth was 23.2%.

`N#CC1=C(c2ccco2)Nc2c(c(-c3ccccc3)nn2-c2ccccc2)C12C(=O)Nc1ccc(Cl)cc12` (stereo not drawn): the growth was 43.8%.

With `CCOC(=O)c1sc(N/N=C(\C)c2ccc3c(c2)Nc2ccccc2S3)nc1C`, the growth was 22.1%.

Consider `C=C1CCC2C3(C)COC(c4cccc(F)c4)OC3CCC2(C)C1CC(O)C1=CCOC1=O` (stereo not drawn), for which the growth was 66.7%.
